Compound activity as filed in PubChem.
HP1b chromo inh: HTS for Inhibitors of HP1-beta Chromodomain Interactions with Methylated Histone Tails | Chromobox protein homolog 1 (Homo sapiens), P83916 | hit rate 0.56% among 390,000 | Potency, µM (highest dose often 114 µM), inactives show top-dose activity change, negative = inhibition, actives largely listed as inhibitors | AID 540317, 2011 | AlphaScreen HP1-beta / biotin-H3K9me3 peptide binding; also: nearly all actives have a fitted effect of over 70% in size
Target sequence (P83916 whole entry, looked up): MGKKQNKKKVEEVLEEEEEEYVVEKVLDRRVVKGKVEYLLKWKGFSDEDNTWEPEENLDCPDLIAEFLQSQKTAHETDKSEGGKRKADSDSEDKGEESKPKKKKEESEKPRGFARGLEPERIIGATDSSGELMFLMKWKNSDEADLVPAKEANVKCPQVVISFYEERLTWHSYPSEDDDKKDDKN
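Compound inhibition of the preformed complex between 50 nM HP1-beta and 50 nM biotinylated H3K9me3 peptide was read by AlphaScreen. Buffer was PBS pH 7.4 with 0.01% Tween-20. Incubations ran 30 min at room temperature, with 10 ug/mL donor/acceptor beads.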
G9a inh: qHTS Assay for Inhibitors of Histone Lysine Methyltransferase G9a. G9a H3K9 monomethylation, AlphaScreen, 2 h. Potency, µM (top dose mostly 102 µM), for inactives: at the highest dose activity, negative = inhibition, actives largely listed as inhibitors. hit rate 8.8% among 350,000; also: % is scaled to controls: 0 for no effect and ±100 for the full control effect; nearly all actives have a fitted effect of over 75% in size
Target sequence (Q96KQ7 913-1193 limits assumed): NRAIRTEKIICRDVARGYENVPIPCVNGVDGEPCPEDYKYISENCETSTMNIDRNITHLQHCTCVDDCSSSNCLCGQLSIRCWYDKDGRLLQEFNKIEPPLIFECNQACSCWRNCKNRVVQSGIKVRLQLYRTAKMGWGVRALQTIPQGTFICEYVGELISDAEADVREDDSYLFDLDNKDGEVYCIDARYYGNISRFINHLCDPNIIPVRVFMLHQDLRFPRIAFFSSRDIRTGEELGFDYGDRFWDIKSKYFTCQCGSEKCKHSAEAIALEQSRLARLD
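AlphaScreen detection with an anti-monomethyl H3K9 antibody quantified product after a 2 h room-temperature reaction containing 500 nM biotinylated H3K9 peptide, 20 µM SAM and 20 nM enzyme, which had been preincubated 15 min with compound.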
L3MBTL1 block: qHTS Assay for the Inhibitors of L3MBTL1 | Lethal(3)malignant brain tumor-like protein 1 (Homo sapiens), Q9Y468 | AlphaScreen L3MBTL1–H3K9me1 peptide binding | Potency, µM (doses to about 57.1 µM), for inactives: at the highest dose activity, negative = inhibition, usual class: inhibitors | hit rate 0.66% among 230,000 | AID 485360, 2010; also: % is scaled to controls: 0 for no effect and ±100 for the full control effect; nearly all actives have a fitted effect of over 60% in size
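AlphaScreen proximity signal between nickel-chelate acceptor and streptavidin donor beads (final 10 ug/mL) reports binding of 50 nM L3MBTL1 to 75 nM biotin-H3 K9me1 peptide; complex incubated with compounds 30 min at room temperature; cefsulodin titration as control.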
JMJD2A Tudor: qHTS Assay for Inhibitors of JMJD2A-Tudor Domain; Potency, µM (doses to about 114 µM), without a hit: at the top dose activity change, negative = inhibition, hits mostly inhibitors; AlphaScreen JMJD2A-Tudor / H3K4me3 peptide binding; hit rate 4.4% among 390,000; also: % is scaled to controls: 0 for no effect and ±100 for the full control effect; nearly all actives have a fitted effect of over 50% in size
Sfp PPTase inh: qHTS Assay for Inhibitors of Bacillus subtilis Sfp phosphopantetheinyl transferase (PPTase) | Biochemical Sfp PPTase activity, qHTS | AID 1490, 2009 | 4'-phosphopantetheinyl transferase ffp (Bacillus subtilis), Q9F4F7 | hit rate 3.5% among 310,000 | Potency, µM, for inactives: largest response in the series, negative = inhibition, usual class: inhibitors;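 also: the enzyme is Sfp with the accession as filed and its product quenches rhodamine fluorescence; 0% = enzyme reaction without inhibitor and -100% = no enzyme wells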
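With Hepes-Na pH 7.6 buffer containing 10 mM MgCl2, Sfp (15 nM) modified BHQ-2-YbbR (12.5 uM) using rhodamine-CoA (5 uM). Two reads 30 minutes apart at 525/598 nm yielded each well's rate.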
BAZ2B inh: qHTS Assay for Inhibitors of BAZ2B; Bromodomain adjacent to zinc finger domain protein 2B (Homo sapiens), Q9UIF8; hit rate 4.4% among 360,000; Potency, µM (doses to about 114 µM), inactives show at the top dose activity change, negative = inhibition, most hits filed as inhibitors; AID 504333, 2011; AlphaScreen BAZ2B-H3K14Ac peptide displacement; also: % is scaled to controls: 0 for no effect and ±100 for the full control effect; nearly all actives have a fitted effect of over 60% in size
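Protein-peptide AlphaScreen: BAZ2B 50 nM, b-H3K14Ac 50 nM, 1x PBS pH 7.4 + 0.01% Tween-20. Preincubation 30 min RT; cpd 30 min RT (top 110 uM); beads 20 min RT, light-protected.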
Numbers without * were called inactive; ? = inconclusive; nt = no result shown; [ ] = another dose, or the depositor's remark. Shown are actives, neighbours in structure and some others; about 12% of the full set was active somewhere. Calls follow the shape of the dose curve; as a rule, active = well fitted curve in the direction sought with a large enough effect; inconclusive = small, poorly fitted or top-dose-only effect, or another doubt; inactive = no such curve, though single readings can be large; an effect the other way counts as inactive or inconclusive. Potency is read from the fitted curve at half-maximal effect.

SMILES	HP1b chromo inh	G9a inh	L3MBTL1 block	JMJD2A Tudor	Sfp PPTase inh	BAZ2B inh
CCOC(=O)c1cc(S(=O)(=O)N2CCN(c3cccc(C)c3)C(C)C2)[nH]n1 (stereo not given)	2%[57 µM]	14µM*	nt	?	nt	?
CCN(CC)CCn1c2c(c(SCC(=O)Nc3cccc4ccccc34)nc1=O)CCCC2	12%	13µM*	-6%	-24%	nt	9%
Cc1ccc(S(=O)(=O)CCC(=O)Nc2ccc(Br)cc2C)cc1	-14%	?	nt	-13%	nt	7%[57.1 µM]
O=C(Nc1ccc(CN2CCCCC2)cc1)Nc1ccc(Br)cc1Cl	23%	-11%	?	-18%	79µM*	0%
Cc1cccc(C)c1-n1c(C)cc(/C=N/NC(=O)c2ccncc2)c1C	15%	?	-8%	?	-23%	?
CNC(=O)NC(=O)C(OC(=O)Cc1cccc(C(F)(F)F)c1)c1ccccc1 (stereo not given)	59%	-3%	nt	-8%	2%	-28%
Oc1ccc(Br)cc1/C=N/N1CCCCC1	-6%	11µM*	-3%	-27%	0%	-5%
COc1cccc(N2CCN(C(=O)c3ccc(CS(=O)Cc4ccc(Cl)cc4)o3)CC2)c1 (stereo not given)	11%	2%	nt	-33%	-3%	?
CC(C)CNC(=O)c1coc(=O)c(Br)c1	26%	-32%[59 µM]	nt	-8%	21%	8%
Cc1ccc2nc(-c3ccc(Cl)c(NC(=O)COc4ccc([N+](=O)[O-])cc4)c3)oc2c1	52%	9%[59 µM]	nt	-12%	nt	-3%
COc1cccc(NC(=O)CN(C)C(=O)c2ccc3c(c2)CC(c2ccccc2)OC3=O)c1 (stereo not given)	-4%	18%[2.33 µM]	-4%	89µM*	nt	?
Nc1ncnc2oc(-c3ccco3)c(-c3ccco3)c12	-33%	5.6µM*	25µM*	56µM*	20µM*	56µM*
Cc1cc(=O)oc2cc(OCC(=O)NCCCn3ccnc3)ccc12	25%	-7%[59 µM]	nt	9%	11%	-19%
O=C(N/C(=C\c1ccco1)C(=O)N1CCCC1CO)c1ccccc1 (stereo not given)	12%	16µM*	nt	-20%	-11%	-6%
O=C(CN1C(=O)COc2ccc(S(=O)(=O)N3CCOCC3)cc21)NCc1ccco1	17%	-5%	nt	-1%	-3%	4%
Cc1ccc(C)c(SCC(=O)NNC(=O)c2ccccc2)c1	45%	45µM*	nt	7%	18%	-15%
COc1cccc(OCC(O)CN2CCN(C)CC2)c1 (stereo not given)	?	25µM*	nt	1µM*	?	50µM*
O=C(O)c1ccc2c(c1)C(=O)N(c1ncccn1)C2=O	19%	?	0%	-10%	0%	-1%
COc1ccc2c(c1)c1c(c(=O)n(Cc3ccccc3)c(=O)n1CC(=O)Nc1ccc(C)cc1C)n2C	36%	6%[59 µM]	nt	18%	nt	-1%
COc1ccc(C(Nc2ccccn2)c2c(NC(=O)c3ccco3)sc(C)c2C)cc1 (stereo not given)	6%	45µM*	-8%	?	14%	?
Cc1cccc(N2CCN(Cc3nnc(-c4ccccc4C)o3)CC2C)c1 (stereo not given)	-8%	?	nt	79µM*	nt	?
CN1CCc2c(cc(O)c(O)c2Cl)C(c2cccc(Cl)c2)C1 (stereo not given)	nt	8.9µM*	nt	nt	nt	nt
COc1cc(/C=C2/C(=N)N3C(=NC2=O)SN=C3S(C)(=O)=O)ccc1OS(=O)(=O)c1ccccc1	nt	25µM*	nt	nt	-18%	50µM*
CC1(C)Cc2c(sc3nc(=S)[nH]c(N)c23)CO1	nt	nt	34%	nt	25µM*	-12%
COc1ccccc1OCCCCN1CCC(C)CC1	?	25µM*	nt	13µM*	-7%	?
SMILES	HP1b chromo inh	G9a inh	L3MBTL1 block	JMJD2A Tudor	Sfp PPTase inh	BAZ2B inh
COc1ccc(CNC(=O)C2CCN(C(=O)Cc3ccccc3)CC2)cc1	4%	11%	nt	-11%	8%	15%
O=C(O)c1[nH]c2ccc(Cl)cc2c1CC(=O)N1CCN(c2ccccc2)CC1	-10%	50µM*	2%	-28%	10%	-2%
CCN1CCN(CCn2c(=S)[nH]c3ccccc3c2=O)CC1	31%	?	nt	-30%	1%	3%
CCn1nc(-c2ccccc2)c(-c2ccccc2)c(C(=O)Nc2ccc(S(N)(=O)=O)cc2)c1=O	5%	?	nt	-27%	nt	-17%
O=C1Nc2ccccc2C1Cc1ccc(OC(F)(F)F)cc1 (stereo not given)	39%	1%	nt	-11%	23%	3%
COc1ccc(N2CC(C(=O)N(C)CC(=O)Nc3ccc(Cl)c(C(F)(F)F)c3)CC2=O)c(OC)c1 (stereo not given)	15%	-39%	-4%	-10%	nt	-31%
Cc1cc(OCC(=O)NC(C)C)cc(C)c1Cl	77%	-8%[59 µM]	?	-1%	7%	1%
O=C1CC2(CCN(C(=O)COc3ccc(Cl)cc3)CC2)Oc2ccccc21	4%	-16%	2%	-15%	nt	-12%
NS(=O)(=O)c1cccc(NC(=O)CSc2nc3ccccc3c(=O)n2CC2CCCO2)c1 (stereo not given)	11%	?	0%	1%	nt	2%
CSc1nnc(N2C(=O)C(O)=C(C(=O)c3ccco3)C2c2cccc(Cl)c2)s1 (stereo not given)	33%	nt	nt	?	6.3µM*	79µM*
Cc1[nH][nH]c(=O)c1C(c1c(C)[nH][nH]c1=O)c1cn(Cc2ccc(F)cc2)c2ccccc12	?	8.9µM*	?	50µM*	-15%	45µM*
Cn1cc(Br)c(C(=O)Nc2sc3c(c2C#N)CCC3)n1	-16%	35µM*	-8%	-24%	-21%	0%
COc1cc2c(cc1NCc1ccc3c(c1)OCO3)oc1ccccc12	?	?	?	?	?	32µM*
O=C(CSc1ccccc1C(=O)O)NC1CCCCCC1	-24%	-37%	6%	10µM*	20%	-3%
Cc1cccc(NCc2cc(Cl)cc(Cl)c2O)n1	30%	-51%[59 µM]	-10%	-14%	-2%	-10%
COc1ccc(OCCn2ccnc2)cc1	33%	-9%[0.501 µM]	1%[2.29 µM]	4%	?	-10%
O=C(CN1CCCC1)Nc1ccccc1Sc1ccc(Cl)cc1	44%	0%[59 µM]	nt	-1%	79µM*	15%
COc1ccc(C(C#N)N2CCC(c3ccccc3)=N2)cc1OC (stereo not given)	39%	18µM*	8%	-15%	13%	-3%
CCCc1cc(-c2n[nH]c(=S)n2-c2cccc(C)c2)cs1	-10%	3.5µM*	-24%	?	?	?
